# Compound activity: PubChem BioAssay, National Center for Advancing Translational Sciences (NCATS)
# Many of the other results were omitted from the sample, so hits are more common in it than they were.
# IMPase Li inh – qHTS Assay for Identifying the Cell-Membrane Permeable IMPase Inhibitors: Potentiation with Lithium; CHO-M1 cells, IP1 TR-FRET (IP-One), carbachol + lithium; Potency, µM (doses to about 59.4 µM), inactives show at the top dose activity, negative = IMPase inhibition, usual class: inhibitors; actives 0.35% (n = 210,000); AID 1457, 2008;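 also: IP1 builds up when IMPase is blocked and the TR-FRET signal falls; potency is read from the fitted curve at half-maximal effect; plate controls were basal vehicle for no effect and high inhibitor control for full effect; nearly all actives have a fitted effect of over 50% in size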
#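 CHO cells stably expressing M1 receptor (2000/well, cultured 16–30 h) treated 30 min at 37C with compound plus low lithium. Cytosolic IP1 by TR-FRET (665/620 ratio and 620 channel) after 10 min lysis; AC50 by Hill fit.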
# IMPase cell inh – qHTS Assay for Identifying the Cell-Membrane Permeable IMPase Inhibitors. CHO-M1 cells, IP1 accumulation, HTRF TR-FRET ratio. 120,000 tested, under 10 active. Inositol monophosphatase 1 (Rattus norvegicus), P97697. inhibition (IP1 accumulation), % at 46.1 µM; active = well fitted curve in the direction sought with a large enough effect in the signal ratio, not every such curve was filed as active; inconclusive = small, poorly fitted or top-dose-only effect, or a change in a side signal; inactive = no such curve, though single readings can be large or run the other way; the % refers to the signal ratio;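 also: cells stimulated with carbachol in lithium chloride buffer; plate controls were DMSO basal wells for no effect and reference inhibitor wells for full effect; higher means more IMPase inhibition seen as more IP1 and lower FRET ratio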
#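 In this qHTS, compounds (final up to 46 uM) act on CHO-M1 cells that are then activated through the M1 receptor with carbachol, in pH 7.4 buffer containing 50 mM LiCl, for 30 min. IP1 accumulation is quantified by the IP-One immunoassay.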
# ALOX15B inhib – qHTS Assay for Inhibitors of 15-hLO-2 (15-human lipoxygenase 2) | Potency, µM (titrated, usually from 57.1 µM), inactives show top-dose activity change, negative = inhibition, most hits filed as inhibitors | Polyunsaturated fatty acid lipoxygenase ALOX15B (Homo sapiens), O15296 | actives 0.56% (n = 110,000) | purified 15hLO-2, xylenol orange hydroperoxide absorbance | AID 881, 2007; also: potency is read from the fitted curve at half-maximal effect; nearly all actives have a fitted effect of over 60% in size
# Target sequence (O15296 whole entry, looked up): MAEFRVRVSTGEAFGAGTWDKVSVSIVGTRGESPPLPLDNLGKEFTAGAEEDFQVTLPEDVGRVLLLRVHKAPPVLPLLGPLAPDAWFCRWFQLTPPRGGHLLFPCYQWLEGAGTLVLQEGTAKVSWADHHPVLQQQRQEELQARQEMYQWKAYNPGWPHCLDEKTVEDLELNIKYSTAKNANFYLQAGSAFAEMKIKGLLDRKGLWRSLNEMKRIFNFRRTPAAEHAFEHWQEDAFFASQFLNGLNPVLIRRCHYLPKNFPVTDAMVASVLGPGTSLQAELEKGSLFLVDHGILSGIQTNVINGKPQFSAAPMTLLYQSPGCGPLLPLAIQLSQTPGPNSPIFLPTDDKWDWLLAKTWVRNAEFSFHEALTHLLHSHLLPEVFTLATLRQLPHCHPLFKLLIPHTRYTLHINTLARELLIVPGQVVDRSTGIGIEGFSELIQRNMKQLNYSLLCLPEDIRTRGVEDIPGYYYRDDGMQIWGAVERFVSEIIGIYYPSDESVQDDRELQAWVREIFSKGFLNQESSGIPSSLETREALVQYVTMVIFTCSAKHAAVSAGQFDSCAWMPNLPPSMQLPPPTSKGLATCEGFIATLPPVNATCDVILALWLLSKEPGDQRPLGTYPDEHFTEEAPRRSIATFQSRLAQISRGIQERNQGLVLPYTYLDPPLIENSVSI
#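 Screening format was qHTS against 50 nM purified 15hLO-2 in Hepes pH 7.5 with detergent. Activity follows hydroperoxide formation from 45 uM arachidonic acid, measured as 573:405 nm absorbance ratio of the ferric-xylenol orange complex.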
# 12-hLO inh – qHTS Assay for Inhibitors of 12-hLO (12-human lipoxygenase). actives 0.12% (n = 150,000). Polyunsaturated fatty acid lipoxygenase ALOX12 (Homo sapiens), P18054. Potency, µM (doses to about 57.1 µM), for the others: at the top dose activity change, negative = inhibition, usual class: inhibitors. purified 12-hLO, xylenol orange hydroperoxide absorbance; also: potency is read from the fitted curve at half-maximal effect; nearly all actives have a fitted effect of over 55% in size
#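 Xylenol orange chromogenic assay: hydroperoxide from 12hLO oxidises Fe(II), giving red-shifted Fe(III)-XO absorbance. Conditions: 150 nM enzyme, 40 uM arachidonic acid, 25 mM Hepes pH 7.0, 0.01% Triton X-100, 30 min, room temperature.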
# PNC assembly inh – High Content Assay for Compounds that inhibit the Assembly of the Perinucleolar Compartment; activity change (PNC), negative = inhibition, % at 10 µM; AID 2417, 2010; PC3M PTB-GFP, PNC prevalence imaging, 16 h; stronger effect = lower value; actives 3.1% (n = 140,000);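 active = readout at or below -70, meaning at least 70% loss of cells showing the perinucleolar compartment, a nuclear body marking cancer cells; inconclusive = readout between -30 and a set limit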;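 also: plate controls were DMSO wells for no effect and camptothecin positive control wells for full effect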
#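 Compounds are pinned in duplicate onto adhered PC3M cells stably expressing GFP-tagged PTB and incubated 16 h at 37 C. Cells are then fixed, nuclei stained with Hoechst, and PNC-positive cells counted.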
# * = called active by the depositor; ? = inconclusive; . = not tested or not shown; [ ] = another dose, or the depositor's remark. Unless noted, calls follow the shape of the dose curve; as a rule, active = well fitted curve in the direction sought with a large enough effect; inconclusive = small, poorly fitted or top-dose-only effect, or another doubt; inactive = no such curve, though single readings can be large; an effect the other way counts as inactive or inconclusive. Unless noted, % is scaled to controls: 0 for no effect and ±100 for the full control effect.
SMILES,IMPase Li inh,IMPase cell inh,ALOX15B inhib,12-hLO inh,PNC assembly inh
COc1ccc(S(=O)(=O)N(C(C)=O)c2ccc3oc(=O)sc3c2)cc1,0%[38.3 µM],8,-23%,8.9µM*,4
COc1ccccc1/C=C(\C#N)c1nc(-c2cc3ccccc3oc2=O)cs1,.,-15,.,.,.
COCCn1c(=O)c(-c2ccc(F)cc2)nc2cnc(N(C)C)nc21,-30%,.,-2%,.,.
CCOC(=O)c1cccc(NC(=O)CSc2nc3ccccc3c(=O)n2CCOC)c1,12%[38.3 µM],10,-2%,3%,?
O=C(CN1CCN(c2ccc(F)cc2)CC1)Nc1nnc(-c2ccccc2)s1,11µM*,2,-2%,0%,?
COc1cccc(Cn2c(-c3nonc3N)nc3ccccc32)c1,34%[38.3 µM],15,-5%,-5%,-111*
CS(=O)(=O)N1CCC[C@@]2(CCN(C(=O)Nc3cccc(C#N)c3)C2)C1,-8%,.,3%,-1%,.
Cc1ccccc1Nc1c(-c2ccc(N3CCOCC3)cc2)nc2ccc(Br)cn12,.,3,.,.,.
COCCCn1c(SCc2cccc(C(F)(F)F)c2)nc2cc(OC)c(OC)cc2c1=N,7%[38.3 µM],11,.,-4%,-106*
CCOc1ccccc1-n1c(SCC(N)=O)nc2ccccc2c1=O,-3%[38.3 µM],2,2%,4%,-106*
N#C/C(=C\c1c[nH]c2ccccc12)C(=O)c1ccc(O)c(O)c1,35%,10,-29%,4µM*,.
Nc1ccc(-c2nc3ccccc3[nH]2)cc1,2%[38.3 µM],3,4%,0%,4
Cc1cc(SCC(=O)O)nc2ccccc12,-1%,.,.,.,.
CSc1nc2sc3c(c2c(=O)n1-c1ccccc1)CCC(C(C)(C)C)C3 (stereo not given),.,-6,.,.,.
CCN(CC)CC[n+]1ccc2c(C)c3[nH]c4ccc(O)cc4c3c(C)c2c1,37%,.,2%[11.4 µM],7%[11.4 µM],.
COc1cc(OC)cc(C(=O)Nc2nc3ccc(S(C)(=O)=O)cc3s2)c1,18%,.,.,.,.
OC1CCN(c2ncnc3nc[nH]c23)CC1,-4%,-3,.,-1%,65
Cc1ccc(S(=O)(=O)Oc2cc(S(=O)(=O)O)cc3cc(S(=O)(=O)O)cc(N)c23)cc1,-1%,.,3%[11.4 µM],3%[11.4 µM],.
COc1cc(/C=N/O)c(Br)cc1OCC(=O)Nc1ccccc1C,2%,.,.,3%,-84*
Cc1ccc(NC(=O)/C(C#N)=C/c2cc(C)n(-c3ccc(Br)cc3)c2C)cc1C,.,-10,.,.,.
Cc1cccc(CCn2c(=O)c3ccccc3n(CC(=O)Nc3ccccc3F)c2=O)c1,.,13,.,.,.
CCOC(=O)N1CCN(C(=O)C2CC(=O)N(c3ccc(OC)cc3)C2c2ccc(OC)cc2)CC1 (stereo not given),2%,-2,.,6%,-100*
COc1ccc(CCNC(=O)c2ccc(N(C)S(=O)(=O)c3ccc(C)cc3)cc2)cc1,17%,.,.,.,.
CC(=O)c1c(N2CCOCC2)nc(=O)n(-c2ccccc2)c1C,0%[38.3 µM],-6,5%,5%,-80*
COc1cccc(NC(=O)c2sc3nc(C)c(C(=O)Nc4ccc(C)cc4C)c(-c4ccc(C)o4)c3c2N)c1,.,-4,.,.,.
SMILES,IMPase Li inh,IMPase cell inh,ALOX15B inhib,12-hLO inh,PNC assembly inh
O=C(Cc1coc2ccc3ccccc3c12)Nc1nnc(C2CC2)s1,.,?,-19%,-9%,-100*
COC(=O)Cc1[nH]n(-c2nc3ccccc3s2)c(=O)c1C(C)=O,15%[38.3 µM],0,-1%,9%,-19
O=S(=O)(c1ccccc1)c1ccccc1/C=N\O,16%[38.3 µM],5,11%,-5%,-96*
O=C(CSc1nccn1-c1ccccc1)Nc1ccc2c(c1)OCO2,4%[38.3 µM],0,5%,-17%,-21
Cc1ccccc1-c1nc(NC2CCNCC2)c2ccccc2n1,5%,.,21%,1%,.
CCOC(=O)c1sc2nc(N3CCOCC3)c3c(c2c1N)CCC3,-7%[38.3 µM],-9,11%,-2%,-96*
O=C(CN1CCCCCC1)N/N=C/c1ccc(Cl)c(Cl)c1,-16%,.,.,-3%,-6
CC1CCN(C(=O)c2cc(F)c(F)cc2Cl)CC1,-1%,9,.,3%,-100*
COc1cc(/C=N/NC(=S)N/N=C/c2cc(OC)c(OC)c(OC)c2)cc(OC)c1OC,-8%,.,.,-15%,-109*
O=C(C1CCN(S(=O)(=O)c2ccc(Cl)cc2)CC1)N1CCOCC1,31%[38.3 µM],6,0%,0%,?
CC(O)Cn1c(=O)c2c(nc(Br)n2Cc2ccccc2)n(C)c1=O (stereo not given),5%,0,.,0%,-119*
COc1cccc([C@@H]2Oc3ccc(Br)cc3C[C@H]2OC(=O)NCCc2ccc(OC)c(OC)c2)c1,21%,.,.,.,.
Cc1ccc(C)c(NC(=S)NNC(=O)c2csc(C(C)C)c2)c1,2%,3,.,-22%,-119*
CS(=O)(=O)c1ccc(N2CCOCC2)c(S(C)(=O)=O)c1,14%[38.3 µM],15,-3%,5%,-107*
CN1C2CCC1CC(OC(=O)c1c[nH]c3ccccc13)C2 (stereo not given),19%,10,8%,4%,-89*
COCCCn1c(=S)[nH]c2c(sc3ccccc32)c1=O,10µM*,.,.,.,.
CCc1ccc(NC(=O)CN2C(=O)c3cccc4cccc2c34)cc1,.,-2,.,.,.
O=C1NC(c2ccccc2)=CC(c2ccccc2)N1 (stereo not given),-2%,.,.,.,.
CCCNS(=O)(=O)c1ccc(OCC(=O)N2CCN(c3ccccc3)CC2)cc1,3%,.,.,.,.
CCOC(=O)N1CCC(NC(=O)C2CCCN(S(=O)(=O)c3ccc4c(c3)oc(=O)n4C)C2)CC1 (stereo not given),17%[38.3 µM],1,-1%,-1%,-90*
O=C(Nc1nnc(C2CC2)s1)c1cc(-c2ccccc2)nn1-c1ccccc1,-3%[38.3 µM],1,26%,1%,-81*
COc1ccccc1-c1ccc(/C=C2/C=C(C)OC2=O)o1,3%,.,.,-13%,-113*
COc1ccc2nc3oc(C(=O)N4CCN(c5cccc(C(F)(F)F)c5)CC4)cc3cc2c1,22%[38.3 µM],-5,-12%,-2%,-28
O=C(O)CCn1[nH]c(=O)ccc1=O,-6%,-10,.,3%,-100*
COC(=O)c1[nH]c2ccc(C)cc2c1NC(=O)NC1CCCCC1,28%[38.3 µM],-2,-5%,-4%,?
Nc1nonc1C(=O)NCCNS(=O)(=O)c1ccc(Br)cc1,-8%,3,0%,1%,-90*
COC(=O)CSc1nnc(C)n1-c1cccc(OC)c1,-11%[38.3 µM],0,2%,-1%,-96*
COc1cccc(/C=C2\N=C(SC)SC2=O)c1OC,5%[38.3 µM],1,-5%,-13%,-91*
